# KDM5B inhibitor: inhibitors of human KDM5B histone demethylase; AID 1347165; Q9UGL1; Potency, µM (doses to about 57.7 µM), most hits filed as inhibitors; 2.6% of 220,000 active; KDM5B demethylase, FDH-coupled NADH fluorescence (FDH is formaldehyde dehydrogenase); note: potency is the fitted concentration of half-maximal effect; 0% is about no effect; nearly all actives have a fitted effect of over 70% in size
#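 qHTS format, multiple compound concentrations. Buffer 50 mM HEPES pH 7.5/0.01% Tween-20; 200 nM KDM5BΔAP final; 10 min compound preincubation; substrate-mix levels 12.5 µM peptide, 25 µM α-KG, 0.25 mM NAD⁺; 30 min RT; ΔRFU.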
# IP6K1 inh: IP6K1 kinase inhibition; 0.81% of 140,000 active; activity change, % (series mostly up to about 58 µM); IP6K1 kinase, ADP-Glo luminescence, 2 h; hits give low values; in the data active = activity change below about -25%; note: % is set by controls: 0 for no effect and ±100 for the full control effect
# Target sequence (Q92551 whole entry, looked up): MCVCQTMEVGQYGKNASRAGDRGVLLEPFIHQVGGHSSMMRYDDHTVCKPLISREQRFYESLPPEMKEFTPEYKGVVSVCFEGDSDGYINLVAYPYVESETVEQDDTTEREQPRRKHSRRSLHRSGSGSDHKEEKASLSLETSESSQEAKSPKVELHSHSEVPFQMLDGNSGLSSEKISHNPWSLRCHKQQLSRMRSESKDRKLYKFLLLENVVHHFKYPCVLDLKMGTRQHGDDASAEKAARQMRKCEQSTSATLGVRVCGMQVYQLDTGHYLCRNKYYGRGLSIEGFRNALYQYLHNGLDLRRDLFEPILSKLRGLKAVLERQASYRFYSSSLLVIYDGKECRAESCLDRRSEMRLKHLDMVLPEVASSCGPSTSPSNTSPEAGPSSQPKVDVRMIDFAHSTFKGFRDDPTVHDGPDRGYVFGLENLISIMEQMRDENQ
#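 ADP-Glo luminescence measures ADP made by human IP6K1 during a 2 h RT reaction with ATP/IP6 (mix at 1.3 mM/130 uM); top library doses 57.5 and 19.1 uM final.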
# Starred values were filed as active, the others as inactive; i = inactive; ? = inconclusive; nt = no result given. In the library only some 2.7% were active in any assay of this set; here they are far more common.
SMILES,KDM5B inhibitor,IP6K1 inh
Cc1cc(C)c(C)c(S(=O)(=O)NC2CCN(c3ccc(=O)n(CC4CC4)n3)CC2)c1C,35µM*,-4
Cc1cc(C)cc(-c2ccc(CN3CCCC3C(=O)NCc3ccc(C(F)(F)F)cc3)cc2)c1 (stereo unspecified),nt,-5
COc1cccc(-c2cccc(C(=O)N3CCN([S+](=O)([O-])c4ccccc4)CC3)c2)c1,nt,8
COc1ccc(OCC(=O)N2CCCC3(C2)Nc2cccnc2NC3=NC2CCCC2)cc1 (stereo unspecified),25µM*,17
CC(C)NC(=O)c1cc(-c2ccsc2)c2nncn2n1,nt,13
COc1ccc(C(=O)Nc2oc3ccccc3c(=O)c2-c2cccc(OC)c2)cc1,i,nt
Fc1ccc(Cc2noc(-c3ccc(NCCCn4ccnc4)nc3)n2)cc1,i,1
CC(C)c1ccc(S(=O)(=O)N2CCC(CCc3nc(C4CCOCC4)no3)CC2)cc1,nt,14
CCN1CC(C(=O)N2CCN(CCOc3ccccc3)CC2)CC1=O (stereo unspecified),25µM*,-7
Cc1ccc(CNC(=O)CCc2ncc(-c3c(F)cccc3F)o2)cc1F,i,nt
Cc1nn2c(c1-c1ccccc1-c1ccccc1)N(Cc1ccc(OCC(=O)O)cc1)CCC2,?,6
CCOc1ccc(C2Cn3nnc(-c4nc(-c5cccc(C)c5)no4)c3CO2)cc1 (stereo unspecified),20µM*,-14
Cc1ccc(-c2nc3cnccn3c2NCCC(=O)NCc2ccco2)cc1,28µM*,1
CS(=O)(=O)N(Cc1cccnc1)C1CN(C(=O)c2cc3ccccc3[nH]2)C1,?,0
COc1ccc(Nc2ccc3c(n2)CN(Cc2ccccc2C)C(=O)CO3)cc1,35µM*,-12
Cc1cccc(-c2nc3cnccn3c2NCCC(=O)NCc2ccc3c(c2)OCO3)c1,28µM*,7
COc1ccc(NC(=O)Cc2c[nH]c3ncc(-c4ccccc4C)cc23)cc1,?,-21
COc1ccccc1-c1nc(C(=O)NCCc2ccc(Cl)cc2)n2ccncc12,79µM*,-10
Cc1ccc(-c2noc(CCCC(=O)N3CCC(c4nc(C(=O)N5CCCC5)c(C)o4)CC3)n2)cc1,nt,22
CCc1nc2nccc(-c3cc4ccccc4o3)n2n1,i,2
O=C(Nc1nc2ccc(F)cc2s1)c1nc(S(=O)(=O)Cc2ccccc2)ncc1Cl,?,-40*
O=C(Nc1ccccc1)N[C@H]1C[C@H]2C(=O)NC[C@@H](CCC(=O)N3CCCCC3)N2C1,?,6
COc1ccccc1-c1ccc2c(C(=O)NCCc3ccc(F)cc3)nn(C)c2n1,nt,-1
CC(C)(C)CN1CCNc2cc(Nc3ccccc3)ncc2C1,?,-7
Cc1ccc2c(C(=O)N(C)C)cnn2c1,32µM*,0
SMILES,KDM5B inhibitor,IP6K1 inh
COCCN1Cc2ccc(Nc3ccc(OC)cc3)nc2C(C)(C(=O)Nc2ccccc2)C1 (stereo unspecified),32µM*,-9
Cc1ccc(S(=O)(=O)c2nc(-c3ccco3)oc2SCC(=O)c2ccc(Cl)cc2)cc1,i,-7
COc1ccccc1C(=O)Nc1cc(-c2cccnc2)nn1-c1ccccc1,nt,3
CC(Cn1cccn1)Nc1ccc(-c2nc(-c3ccccc3F)no2)cn1 (stereo unspecified),28µM*,3
COCc1ccc2c(c1)c(OC(C)(C)C(=O)NC1CCOCC1)nn2Cc1ccccc1,28µM*,2
Cc1ccc2nc(-c3ccsc3)c(Nc3ccc(C(C)C)cc3)n2c1,i,22
O=C1CC(c2ccccc2)N(C(=O)CNC(=O)c2ccccn2)CCCCCN1 (stereo unspecified),28µM*,-3
COc1ccc(Nc2ccnc(N3CCCC(C(=O)NCc4ccccc4Cl)C3)n2)cc1 (stereo unspecified),nt,-6
Cc1noc(-c2ccc3c(c2)OCO3)c1C(=O)NCCSCc1ccccc1,32µM*,-6
O=C1CN(C(=O)c2cc3cc(Cl)ccc3[nH]2)CCN1,i,nt
COc1ccc(-c2cc(C(=O)NCC3CC3)c3c(C4CCNC4)noc3n2)cc1 (stereo unspecified),79µM*,13
O=c1[nH]c(C2CCCN(Cc3ccccc3)C2)nn1-c1ccccc1 (stereo unspecified),?,14
CCc1noc(-c2nc(-c3ccccc3F)no2)n1,i,-20
Cn1c(=O)[nH]c(=O)c2c1nc(N1CCN(CCO)CC1)n2Cc1ccccc1F,i,nt
O=C(CSc1ccc2c(c1)OCCCO2)Nc1ccc2c(c1)OCO2,i,nt
COCC1CCN(C(=O)[C@@H]2CN(c3cnccn3)C[C@H]2COC)CC1,25µM*,5
CC1(C(=O)NC2CCOCC2)CCCc2cnc(Nc3ccccc3)nc21 (stereo unspecified),i,6
O=C(COc1ncnc2ccc(Br)cc12)Nc1ccc(F)cc1,i,nt
CCN1CCN(C(c2ccc(C)cc2)c2sc3nc(-c4ccco4)nn3c2O)CC1 (stereo unspecified),i,12
Cc1cc(S(=O)(=O)N2CCC3(CCC(=O)N(Cc4ccccc4)CC3)CC2)ccc1F,nt,21
CCOc1ccccc1C(=O)N1CCC2(CC1)CN(c1ccncn1)CC2CO (stereo unspecified),i,15
Cn1cc(-c2ccc(Cl)cc2)cc1C(=O)O,i,-18
Cn1ncc2c(C(=O)NCCc3c[nH]c4ccccc34)cc(-c3ccc(C(F)(F)F)cc3)nc21,nt,-6
O=C(O)COCC(=O)N[C@H]1CCN2C(=O)c3cc(-c4ccccc4F)ccc3NC(=O)[C@H]12,i,-8
Cc1ccc(C(=O)Nc2cccn3nc(C4CCC4)nc23)cc1C,?,17
SMILES,KDM5B inhibitor,IP6K1 inh
O=C(c1ccc2c(c1)OCO2)N1CCC2(CC1)N=C(c1ccc(Cl)cc1)NO2,32µM*,2
O=C(NCC(F)F)C1CCCN(Cc2cccc(-c3cccs3)c2)C1 (stereo unspecified),nt,-11
COc1ccc(-c2cc(C(=O)NCC3CC3)c3c(C4CCCN4)noc3n2)cc1 (stereo unspecified),?,3
COc1ccc(CC(=O)N2CC[C@@H](CC(=O)O)[C@@H](CC3=NCCc4cc(OC)c(OC)cc43)C2)cc1,32µM*,15
Cn1ccc2c(C(=O)NCc3cccnc3)nc(-c3ccc(N4CCOCC4)cc3)cc21,?,7
O[C@@H]1C[C@@H](c2nc(-c3cccnc3)no2)N(Cc2cc3ccccc3o2)C1,?,3
COc1ccc(OCC2(C)COc3ccc(C(=O)NCCN4CCOCC4)cc3N2)cc1 (stereo unspecified),35µM*,-3
CC(=O)Nc1cc(C(=O)NC2CCCCC2)c2ccc(C)nc2c1,22µM*,9
Cc1cccc2nnc(N3CCCN(C(=O)c4ccccc4Cl)CC3)n12,22µM*,17
Cn1nc(C2CCNC2)c2c(C(=O)NCc3ccc(F)cc3)cc(C3CC3)nc21 (stereo unspecified),79µM*,-1
COc1ccc(NC(=O)c2c(NCc3cccc(OC)c3)sc3c2CCCC3)cc1,?,-1
COc1ccc(CN2CCOc3nc(-c4cc(F)cc(F)c4)ncc3C2=O)cc1,i,-8
COc1ccc(CC(=O)OCC(=O)c2ccc(OC(=O)c3ccco3)cc2)cc1,i,nt
COc1ccc(C(=O)N[C@H]2C[C@H]3C(=O)Nc4ccc(-c5cccs5)cc4C(=O)N3C2)cc1,35µM*,-1

# Bioassay records deposited in PubChem by National Center for Advancing Translational Sciences (NCATS).
